About 83,000 compounds went through this panel and 20% of them were active in at least one assay; those are over-represented in the sample as a whole.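 Note: values are percent growth. 100 is the growth of untreated cells, values between 100 and 0 indicate rising inhibition; between -100 and 0 indicates cell death.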 A number with no mark means an inactive call. Activity calls are given as the source filed them. How the source made its calls: active means growth percent below 10; inactive means the rest.
Test system: MDA-MB-231 breast
Assay: NCI-60 one-dose screen, 48 h (100 = growth as untreated, 0 = no growth, -100 = all killed)
Details: 10 µM unless noted

Q: `O=C1/C(=C/c2ccc(Oc3ccccc3)cc2)N=C(c2ccccc2)N1CCc1cccs1` was tested. Which growth did it give?
A: 79.8%

Q: Which growth does the source give for `O=C1/C(=C/c2ccc(Cl)cc2)N=C(c2ccccc2)N1CCc1cccs1` here?
A: 64.8%

Q: For `COc1ccc(Sc2ccc3[nH]c(=O)nc(N)c3c2)cc1`, which growth is on record?
A: 91.5%

Q: `COc1cc(C(=O)N(C(C)C)C2CCCCC2)cc(OC)c1OC` was tested. Which growth did it give?
A: 127%

Q: Which growth does the source give for `COc1ccc(C2OCC(C)(C)CO2)cc1OC` here?
A: 103%

Q: For `O=C(NCc1ccco1)C1CCN(S(=O)(=O)c2ccc(Cl)cc2)CC1`, which growth is on record?
A: 68.9%

Q: For `COc1ccc(-c2csc3c2-n2cccc2C3=O)cc1O`, which growth is on record?
A: 13.2%

Q: Which growth does the source give for `COC(=O)[C@@H]1CCCN1C(=O)[C@@H]1CCCN1C(=O)[C@@H](Cc1c[nH]c2ccccc12)NC(=S)Nc1cc(C(F)(F)F)cc(C(F)(F)F)c1` here?
A: 53.2%

Q: How did the growth turn out when `CCN1C(=O)C2(Nc3ccccc3S2)c2cc(C)ccc21` (stereo not drawn) was run?
A: 105%

Q: How did the growth turn out when `Cc1nc(-c2ccccc2)cc2c(O)c(C(=O)N/N=C/Cc3ccccc3)[nH]c(=O)c12` was run?
A: 113%

Q: Which growth does the source give for `O=S(=O)(/N=C1C=C/C(=N\S(=O)(=O)c2ccccc2)c2ccccc2\1)c1ccccc1` here?
A: 98.3%

Q: How did the growth turn out when `CCCOC(=O)c1ccc2c(c1)[N+](=O)C(C(=O)c1ccccc1)=C(C(F)(F)F)[N+]2=O` was run?
A: -90.4% (active)

Q: With `CCCN(CCC)c1ccc(/C=C/c2ccc3cc(OCC)ccc3n2)cc1` as the compound, how does the growth read?
A: 109%

Q: How did the growth turn out when `COc1cccc(C2CC(=O)Nc3cc4c(cc32)CCC4)c1OC` (stereo not drawn) was run?
A: 60.3%

Q: Which growth does the source give for `CC1SC(c2ccc(Cl)cc2)N(CCc2cccs2)C1=O` (stereo not drawn) here?
A: -4.43% (active)

Q: How did the growth turn out when `O=C(O)c1ccccc1Oc1cc(-c2ccco2)nc(OCCBr)n1` was run?
A: 105%

Q: For `COc1ccccc1/C=C/C(=O)/C=C/c1ccccc1O`, which growth is on record?
A: 4.57% (active)

Q: Which growth does the source give for `COc1cc(/C=C/C(=O)C(=Cc2ccc(F)c(F)c2)C(=O)/C=C/c2ccc(O)c(OC)c2)ccc1O` here?
A: 13.1%

Q: For `CC1(C)CC(=O)C2=C(C1)Nc1cc3c(cc1C2c1ccc(F)cc1)OCO3` (stereo not drawn), which growth is on record?
A: 108%

Q: With `Nc1nc(N)c(C=Nc2ccc(Br)cc2)c(Nc2ccc(Br)cc2)n1` as the compound, how does the growth read?
A: 86.1%

Q: `COc1cc(/C=C2\C(=O)Nc3ccccc32)cc(OC)c1O` was tested. Which growth did it give?
A: 63.1%

Q: For `Brc1ccccc1Nc1ccc2nnc(-c3ccncc3)n2n1`, which growth is on record?
A: 108%

Q: How did the growth turn out when `O=C(Nc1nc2ccccc2[nH]1)C(=O)Nc1nc2ccccc2[nH]1` was run?
A: 91%

Q: For `COc1ccc(C2SC(C)C(=O)N2CCc2cccs2)cc1OC` (stereo not drawn), which growth is on record?
A: 73.2%

Q: `Oc1ccc(Cl)cc1CNc1nc2ccccc2[nH]1` was tested. Which growth did it give?
A: -24.1% (active)

Q: Which growth does the source give for `CCOC(=O)c1c(-c2cc(OC)c(OC)c(OC)c2)csc1N` here?
A: 105%

Q: For `COc1cc(C2CC(=O)Nc3c2ccc2ccccc32)cc(Br)c1OC` (stereo not drawn), which growth is on record?
A: 28.5%

Q: For `Cc1ccc(-c2nnc(COc3ccc(-c4nnc(N)s4)cc3)o2)cc1`, which growth is on record?
A: 87.8%

Q: For `COc1cc(/C=C2\C(=O)N(c3c(Cl)cccc3Cl)c3ccccc32)cc(OC)c1O`, which growth is on record?
A: 72.4%

Q: With `COC(=O)[C@H]1CCCN1C(=O)[C@H]1CCCN1C(=O)[C@@H](Cc1c[nH]c2ccccc12)NC(=S)Nc1cc(C(F)(F)F)cc(C(F)(F)F)c1` as the compound, how does the growth read?
A: 44.5%

Q: How did the growth turn out when `COc1ncnc2c1ncn2C/C(Br)=C(\Br)CCl` was run?
A: 41.8%

Q: How did the growth turn out when `COc1cc(CNCCN2C(=O)c3ccc4c5c(ccc(c35)C2=O)C(=O)N(CCNCc2cc(OC)c(OC)c(OC)c2)C4=O)cc(OC)c1OC` was run?
A: -83.9% (active)

Q: Which growth does the source give for `O=C1CN2CCC1C/C2=C\c1ccnc2c(Cl)cccc12` (stereo not drawn) here?
A: 90.1%

Q: How did the growth turn out when `O=C1OCC2=C1C(c1ccc3c(c1)OCO3)CC(=O)N2c1cccc(Cl)c1` (stereo not drawn) was run?
A: 101%

Q: With `Cc1ccc(C2SCC(=O)N2NC(=O)c2[nH]c3ccc(F)cc3c2-c2ccccc2)cc1` (stereo not drawn) as the compound, how does the growth read?
A: 86.4%

Q: `O=C(Nc1ccccc1)Oc1cccc2cccnc12` was tested. Which growth did it give?
A: 96.7%

Q: With `CCOC(=O)c1sc(NC(=O)CN2CCC(Cc3ccccc3)CC2)nc1C` as the compound, how does the growth read?
A: 119%

Q: Which growth does the source give for `CN([N-]C(=O)CC(=O)[N-]N(C)C(=S)c1ccccc1)C(=S)c1ccccc1.[Cu+2]` here?
A: -89.5% (active)

Q: With `Clc1cccc(Cl)c1Nc1ccc2nnc(-c3ccncc3)n2n1` as the compound, how does the growth read?
A: 114%

Test system: RXF 393 renal
Assay: as above
Details: 10 µM unless noted

Q: Which growth does the source give for `O=C1/C(=C/c2ccc(Oc3ccccc3)cc2)N=C(c2ccccc2)N1CCc1cccs1` here?
A: 92.1%

Q: With `O=C1/C(=C/c2ccc(Cl)cc2)N=C(c2ccccc2)N1CCc1cccs1` as the compound, how does the growth read?
A: 69.9%

Q: With `COc1ccc(Sc2ccc3[nH]c(=O)nc(N)c3c2)cc1` as the compound, how does the growth read?
A: 101%

Q: `COc1cc(C(=O)N(C(C)C)C2CCCCC2)cc(OC)c1OC` was tested. Which growth did it give?
A: 97.4%

Q: With `COc1ccc(C2OCC(C)(C)CO2)cc1OC` as the compound, how does the growth read?
A: 88%

Q: `O=C(NCc1ccco1)C1CCN(S(=O)(=O)c2ccc(Cl)cc2)CC1` was tested. Which growth did it give?
A: 85.1%

Q: Which growth does the source give for `COc1ccc(-c2csc3c2-n2cccc2C3=O)cc1O` here?
A: 31.3%

Q: `COC(=O)[C@@H]1CCCN1C(=O)[C@@H]1CCCN1C(=O)[C@@H](Cc1c[nH]c2ccccc12)NC(=S)Nc1cc(C(F)(F)F)cc(C(F)(F)F)c1` was tested. Which growth did it give?
A: 47.5%

Q: How did the growth turn out when `CCN1C(=O)C2(Nc3ccccc3S2)c2cc(C)ccc21` (stereo not drawn) was run?
A: 93.7%

Q: Which growth does the source give for `Cc1nc(-c2ccccc2)cc2c(O)c(C(=O)N/N=C/Cc3ccccc3)[nH]c(=O)c12` here?
A: 127%

Q: With `O=S(=O)(/N=C1C=C/C(=N\S(=O)(=O)c2ccccc2)c2ccccc2\1)c1ccccc1` as the compound, how does the growth read?
A: 107%

Q: For `CCCOC(=O)c1ccc2c(c1)[N+](=O)C(C(=O)c1ccccc1)=C(C(F)(F)F)[N+]2=O`, which growth is on record?
A: -93.2% (active)

Q: With `CCCN(CCC)c1ccc(/C=C/c2ccc3cc(OCC)ccc3n2)cc1` as the compound, how does the growth read?
A: 81.6%

Q: Which growth does the source give for `COc1cccc(C2CC(=O)Nc3cc4c(cc32)CCC4)c1OC` (stereo not drawn) here?
A: 57%

Q: For `CC1SC(c2ccc(Cl)cc2)N(CCc2cccs2)C1=O` (stereo not drawn), which growth is on record?
A: -35.7% (active)

Q: Which growth does the source give for `O=C(O)c1ccccc1Oc1cc(-c2ccco2)nc(OCCBr)n1` here?
A: 135%

Q: Which growth does the source give for `COc1ccccc1/C=C/C(=O)/C=C/c1ccccc1O` here?
A: -75.8% (active)

Q: Which growth does the source give for `COc1cc(/C=C/C(=O)C(=Cc2ccc(F)c(F)c2)C(=O)/C=C/c2ccc(O)c(OC)c2)ccc1O` here?
A: -32.5% (active)

Q: With `CC1(C)CC(=O)C2=C(C1)Nc1cc3c(cc1C2c1ccc(F)cc1)OCO3` (stereo not drawn) as the compound, how does the growth read?
A: 82.3%

Q: How did the growth turn out when `Nc1nc(N)c(C=Nc2ccc(Br)cc2)c(Nc2ccc(Br)cc2)n1` was run?
A: 78.9%

Q: How did the growth turn out when `COc1cc(/C=C2\C(=O)Nc3ccccc32)cc(OC)c1O` was run?
A: 71.3%

Q: How did the growth turn out when `Brc1ccccc1Nc1ccc2nnc(-c3ccncc3)n2n1` was run?
A: 101%

Q: `O=C(Nc1nc2ccccc2[nH]1)C(=O)Nc1nc2ccccc2[nH]1` was tested. Which growth did it give?
A: 102%

Q: For `COc1ccc(C2SC(C)C(=O)N2CCc2cccs2)cc1OC` (stereo not drawn), which growth is on record?
A: 86.1%

Q: How did the growth turn out when `Oc1ccc(Cl)cc1CNc1nc2ccccc2[nH]1` was run?
A: 51.7%

Q: `CCOC(=O)c1c(-c2cc(OC)c(OC)c(OC)c2)csc1N` was tested. Which growth did it give?
A: 93.2%

Q: For `COc1cc(C2CC(=O)Nc3c2ccc2ccccc32)cc(Br)c1OC` (stereo not drawn), which growth is on record?
A: -1.55% (active)

Q: Which growth does the source give for `Cc1ccc(-c2nnc(COc3ccc(-c4nnc(N)s4)cc3)o2)cc1` here?
A: 58%

Q: Which growth does the source give for `COc1cc(/C=C2\C(=O)N(c3c(Cl)cccc3Cl)c3ccccc32)cc(OC)c1O` here?
A: 90.4%

Q: How did the growth turn out when `COC(=O)[C@H]1CCCN1C(=O)[C@H]1CCCN1C(=O)[C@@H](Cc1c[nH]c2ccccc12)NC(=S)Nc1cc(C(F)(F)F)cc(C(F)(F)F)c1` was run?
A: 56.3%

Q: `COc1ncnc2c1ncn2C/C(Br)=C(\Br)CCl` was tested. Which growth did it give?
A: 70.1%

Q: With `COc1cc(CNCCN2C(=O)c3ccc4c5c(ccc(c35)C2=O)C(=O)N(CCNCc2cc(OC)c(OC)c(OC)c2)C4=O)cc(OC)c1OC` as the compound, how does the growth read?
A: -94.9% (active)

Q: Which growth does the source give for `O=C1CN2CCC1C/C2=C\c1ccnc2c(Cl)cccc12` (stereo not drawn) here?
A: 107%

Q: For `O=C1OCC2=C1C(c1ccc3c(c1)OCO3)CC(=O)N2c1cccc(Cl)c1` (stereo not drawn), which growth is on record?
A: 96.5%

Q: For `Cc1ccc(C2SCC(=O)N2NC(=O)c2[nH]c3ccc(F)cc3c2-c2ccccc2)cc1` (stereo not drawn), which growth is on record?
A: 78.7%

Q: With `O=C(Nc1ccccc1)Oc1cccc2cccnc12` as the compound, how does the growth read?
A: 116%

Q: With `CCOC(=O)c1sc(NC(=O)CN2CCC(Cc3ccccc3)CC2)nc1C` as the compound, how does the growth read?
A: 111%

Q: How did the growth turn out when `CN([N-]C(=O)CC(=O)[N-]N(C)C(=S)c1ccccc1)C(=S)c1ccccc1.[Cu+2]` was run?
A: -91.8% (active)

Q: `Clc1cccc(Cl)c1Nc1ccc2nnc(-c3ccncc3)n2n1` was tested. Which growth did it give?
A: 109%

Source: PubChem BioAssay (NCI)
